Screens deposited in PubChem BioAssay by several laboratories.
Compounds with a hit are over-represented: about 5.4% of the library has one in this group of screens.
AHR activator: activators of human aryl hydrocarbon receptor; AHR-responsive luciferase reporter cells, luminescence; AID 2796; activation, % at 5 µM; P35869; hit rate 2.5% among 320,000; in the data active means activation above about 47%
GAA850 FXN act: frataxin GAA850 promoter activation; HEK293 lucGAA850 FXN promoter luciferase reporter, 24 h; percent of 10 µM SAHA response; activation, % at 6 µM; hit rate 0.56% among 360,000;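 active means activation above the average of all compounds screened plus 3 SD, cutoff fixed separately per campaign, cut at about 7.5% in these data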
HSF1 activator: increases HSF-1 driven luciferase reporter signal | NIH3T3-HGL HSF-1 luciferase reporter, MG132, 8 h; 100% = twice DMSO control signal | activation, % at 9 µM | hit rate 1.7% among 300,000 | AID 504408;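 active means mean replicate activation of at least 50% with a set share of replicates each reaching 50%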
DAX1 inh: inhibits human nuclear receptor DAX1. HEK293 Gal4-DAX1 luciferase reporter, luminescence. inhibition, % at 6.75 µM. AID 504766. hit rate 0.99% among 340,000;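 active means inhibition above the mean over all tested compounds plus 3 SD, cut at about 4.2% in these data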;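 further: inhibition shows as a rise in luminescence from relieved DAX1 repression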
HSF1 inhib: HSF1 inhibition; activity change, negative = inhibition, % at 7.5 µM (by protocol); hit rate 0.77% among 300,000; NIH3T3-HGL HSE-luciferase, MG132-induced, luminescence 8 h; active compounds read low;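 active means more than half of replicate wells show activity change below -50%, luminescence cut by over half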;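 further: luciferase reports HSF-1 transcriptional activity via heat shock element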
Hits are given with their value; i = inactive; nt = no result shown.

SMILES	AHR activator	GAA850 FXN act	HSF1 activator	DAX1 inh	HSF1 inhib
O=C(Nc1nc2ccc([N+](=O)[O-])cc2s1)C1CCCO1 (centres undefined)	i	i	i	5.4	i
Cc1cc(O)c2c(c1)C(=O)[C@@]13Oc4c5c(c(O)c6c(O)cc(C)cc46)C(=O)C[C@H](O)[C@H]5[C@@H]1[C@@H](O)CC(=O)C3=C2O	nt	i	nt	i	nt
COc1c(O)cc2c(c1O)C(=O)CC(c1ccccc1)O2 (centres undefined)	nt	nt	i	nt	i
O=C(NC(=S)Nc1ccccc1N1CCCC1)c1ccccc1Br	74.8	i	i	i	i
Cc1ccc(NC(=S)Nc2ccccn2)cc1C	i	i	i	nt	i
COC(=O)C(CC(C)C)NC(=O)c1cccs1 (centres undefined)	i	i	nt	i	nt
CCCCNC(=O)C(c1ccc(OCC(=O)OC)c(C(=O)OC)c1)N(CCc1c[nH]c2ccccc12)C(=O)CCCCCN1C(=O)NC(c2ccc(-c3ccccc3)cc2)C(C(=O)OCc2ccccc2)=C1C (centres undefined)	nt	nt	i	nt	-79.9
O=C1/C(=C/c2ccc([N+](=O)[O-])cc2)Oc2cc(O)ccc21	nt	i	73	i	i
Cc1ccc2[nH]c3c(N4CCc5ccccc5C4)ncnc3c2c1	i	i	92	i	i
O=C(NC(=S)Nc1cc(C(F)(F)F)ccc1N1CCOCC1)c1sc2ccccc2c1Cl	i	i	i	i	i
CN(C)S(=O)(=O)c1ccc(S(=O)(=O)N2CCN(CCC#N)CC2)cc1	i	i	i	6.2	i
O=C(c1ccc(-c2ccccc2)cc1)c1ccc([N+](=O)[O-])cc1	i	nt	i	nt	i
COc1ccc(OC)c(CNC(=O)COc2cc(=O)n(C)c3ccccc23)c1	57	i	i	i	i
CCOC(=O)c1sc(=NC(=O)c2cccs2)n(C)c1C	i	i	53	i	i
NC(=O)C(=O)N/N=C/c1c[nH]c2ccc(Br)cc12	i	i	i	4.5	i
C[C@H]1CN([C@@H](C)CO)C(=O)CCCn2cc(nn2)CO[C@@H]1CN(C)C(=O)Nc1ccc(F)cc1	nt	i	nt	i	nt
Clc1ccc2[nH]c3c(c2c1)CCc1cn[nH]c1-3	96	i	i	i	i
O=C(NCC(=O)N1CCCCCCC1)c1ccc(Br)o1	i	i	i	6.0	i
O=C(O)c1cc([N+](=O)[O-])ccc1NCc1cccnc1	i	i	i	i	i
Cc1ccccc1NC(=O)CC(C)S(=O)(=O)c1ccc2c(c1)NC(=O)CO2 (centres undefined)	i	i	62.0	i	i
O=C(COC(=O)c1ccc(CO)cc1)Nc1ccc(OC(F)F)cc1	i	i	i	i	i
Cc1cc(=O)oc2cc(OCC(=O)NCCCn3ccnc3)ccc12	i	i	i	i	i
CC(CC(=O)Nc1ccccc1)NCCCN1CCCC1=O (centres undefined)	i	i	i	i	i
CN(Cc1ccccc1)C(=O)C1CCN(S(=O)(=O)c2cccc3nonc23)CC1	i	i	i	i	i
CN(C(=O)CSc1nnnn1-c1ccccc1)C1CCS(=O)(=O)C1 (centres undefined)	i	i	i	i	i
SMILES	AHR activator	GAA850 FXN act	HSF1 activator	DAX1 inh	HSF1 inhib
O=C(CSc1n[nH]c(-c2cccs2)n1)NCc1ccc2c(c1)OCO2	58	i	i	i	i
CC(C)(C)CC(=O)NCCc1csc(-c2ccccc2)n1	i	i	63.4	i	i
Cc1oc2cc(O)ccc2c(=O)c1Oc1ccccc1Br	59.2	i	i	i	i
O=S(=O)(NC1=NCCCCC1)c1cc(F)ccc1F	i	i	nt	4.5	nt
CC1=NN(C(N)=S)C(=O)C1N=Nc1ccc(O)cc1 (centres undefined)	nt	i	i	i	i
COc1cccc(OCCCn2cc(/C=C3/C(=N)N4C=C(C)SC4=NC3=O)c3ccccc32)c1	50.7	i	i	i	i
Cc1cccc(C)c1NC(=O)C1c2cccc[n+]2CC(=O)N1Cc1cccs1 (centres undefined)	i	i	i	i	i
COc1ccc(OC)c(NC(=O)CSc2nc3n[nH]c(C)c3c(=N)n2-c2cccc(Cl)c2C)c1	i	i	i	i	i
Cc1ccc(S(=O)(=O)N2CCN(C(=O)COC(=O)COc3ccccc3C(C)C)CC2)c(C)c1	nt	i	nt	i	nt
O=C1CN(C(=O)COC(=O)c2ccccc2Br)c2ccccc2N1	i	i	nt	i	nt
CCOC(=O)C1=C(N)OC2=C(C(=O)CC(C)(C)C2)C1c1ccccc1OCC#N (centres undefined)	i	i	i	i	-57
CCOC(=O)c1ccc(NCc2cccnc2)cc1	i	i	i	i	i
CN(C)/N=C/C=C1\CCC/C(=C\c2ccc(F)c(F)c2)C1=O	i	i	116	nt	i
COc1cccc2cc(C(=O)NCCN3CCOCC3)c(=O)oc12	i	i	i	i	i
Cc1ccc(F)c(S(=O)(=O)NC(=O)C2(C)CCN2C(=O)c2cccc3ccccc23)c1 (centres undefined)	nt	i	nt	nt	nt
CCOc1ccc(-c2nc(CSc3nnc(N)s3)cs2)cc1	i	i	62	i	i
O=[N+]([O-])c1cc(CN2CCCC2)ccc1Sc1ccc(Cl)cc1	i	i	i	i	i
C/C(=N\NC(=O)CC1N=C(Cc2ccccc2)NNC1=O)c1ccc(Cl)cc1Cl (centres undefined)	i	i	i	i	i
CCn1cc(CNC(=S)Nc2cccc(Cl)c2C)cn1	i	i	i	i	i
COc1cc(/C=C/c2noc(-c3ccccc3O)n2)ccc1OC(C)=O	i	i	54.4	i	i
COc1ccc(C(=O)Nc2cc(C)on2)cc1S(=O)(=O)N1CC(c2ccccc2)CC1=O (centres undefined)	i	i	i	nt	i
O=C(Cn1ncc(Cl)c(Cl)c1=O)N1CCc2ccccc21	nt	i	i	i	i
CCNC(=S)N(Cc1ccco1)Cc1cc2cc(OCC)ccc2[nH]c1=O	i	i	71	i	i
COc1ccc(CNC2CCSc3ccccc32)cc1OC (centres undefined)	i	i	62.7	i	i
CCSC(=O)NC1CCCCC1	i	i	i	nt	i
SMILES	AHR activator	GAA850 FXN act	HSF1 activator	DAX1 inh	HSF1 inhib
COC(=O)CCN(C(=O)c1cccc(OC(C)=O)c1)c1ccccn1	i	i	i	4.5	i
NC1=NC(=O)/C(=C\c2ccco2)S1	i	i	i	i	i
O=C(CSc1nnc2c(Cl)cc(C(F)(F)F)cn12)N(Cc1ccccc1)Cc1ccccc1	i	i	105	i	i
COC(=O)c1cc(S(=O)(=O)NCC2CCN(Cc3cc(C)ccc3C)CC2)c[nH]1	i	i	i	i	i
CCc1cccc(C)c1NC(=O)CCCSc1nc2ccccc2s1	i	i	i	i	i
CCOC(=O)CSc1ccc(C(=O)Nc2ccc(OC)cc2)cn1	57.2	i	i	i	i
COc1ccccc1C(O)(C(=O)NNc1ccccc1C)c1ccccc1OC	i	i	i	i	i
CC(C)(C)C(=O)/C(=C/c1ccc(Cl)cc1)n1cncn1	nt	i	150.3	i	i
C(=N\n1c2ccccc2c2ccccc21)/c1ccccc1	65	i	i	i	i
O=[N+]([O-])c1cccc(-c2ccc3nnc(SCc4ccccn4)n3n2)c1	i	i	62.6	i	i
COc1ccc2oc(C(=O)c3ccccc3)c(N)c2c1	i	nt	i	nt	i
Cc1ccc(C2=NOC(=O)/C2=C\c2ccc(C)o2)cc1	i	i	i	5.8	i
